Source: PubChem BioAssay (several laboratories)
hcDAF12 agonist: H. contortus DAF-12 activation, primary screen | HEK293 hcDAF-12 lit1-tk-luc reporter, luminescence; 0% DMSO, 100% Δ7-dafachronic acid | activation, % at 6.8 µM | 1.4% of 370,000 active | AID 652067;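 active = activation above the mean of all tested compounds plus 3 SD, cut at about 5.5% in these data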
DAX1 inh-1: inhibitors of DAX1 repression of SF-1 activated StAR promoter; inhibition, % at 6.8 µM; 1.1% of 370,000 active; AID 652010; HEK293T StAR-luciferase reporter, SF-1/DAX-1 repression relief;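 active = inhibition above the mean over all tested compounds plus 3 SD, cut at about 3.6% in these data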;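 also: higher inhibition means more luminescence from relief of DAX-1 repression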
DAX1 inh-2: inhibitors of human orphan nuclear receptor DAX1 (NR0B1) | P51843 | inhibition, % at 6.75 µM | HEK293 Gal4-DAX1 luciferase reporter, luminescence | 0.99% of 340,000 active | AID 504766;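 active = inhibition above the mean over all tested compounds plus 3 SD, cut at about 4.2% in these data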;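 also: inhibition shows as a rise in luminescence from relieved DAX1 repression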
Target sequence (P51843 207-470 limits assumed): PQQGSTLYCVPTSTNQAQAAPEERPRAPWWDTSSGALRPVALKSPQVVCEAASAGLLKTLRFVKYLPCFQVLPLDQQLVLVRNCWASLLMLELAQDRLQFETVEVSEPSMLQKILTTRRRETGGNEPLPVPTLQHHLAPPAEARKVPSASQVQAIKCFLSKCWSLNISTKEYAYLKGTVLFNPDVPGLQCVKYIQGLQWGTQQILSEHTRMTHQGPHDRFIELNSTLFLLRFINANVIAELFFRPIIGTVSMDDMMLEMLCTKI
ssDAF12 agonist: S. stercoralis DAF-12 activation, primary screen | HEK293 ssDAF-12/GRIP1 lit1-tk-luc reporter, luminescence; % of 3 µM dafachronic acid response | activation, % at 6.8 µM | 1% of 370,000 active;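 active = activation above the mean over all tested compounds plus 3 SD, cut at about 0.9% in these data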
hgDAF-12 ag: activates the H. glycines DAF-12 receptor ligand-binding domain; HEK293 GAL4-hgDAF12 UAS-luciferase reporter, agonist luminescence; normalized to butyrate control; activation, % at 6.8 µM; 1.8% of 370,000 active;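 active = activation above a cutoff set at the mean of all screened compounds plus 3 SD, cut at about 10% in these data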
Rev-erbA mod: modulators of human Rev-erb alpha DNA binding; Rev-erbα–FITC-DNA binding, fluorescence polarization, 90 min; P20393; activity, % at 10 µM; AID 1259318; 0.79% of 370,000 active;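 active = activity above about 14%, limit read from the data; passing the limit was not always enough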
DAX1 conf: confirmation of human DAX1 (NR0B1) inhibitors | shares compounds with DAX1 inh-1 | HEK293T StAR-promoter luciferase reporter, SF-1/DAX-1 repression | inhibition, % at 6.8 µM | 87% of 2,400 active;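 active = inhibition above the average of every tested compound plus 3 SD, cut at about 3.8% in these data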;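 also: active compounds raise luminescence by relieving repression of the StAR reporter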
SF1 mutant ctr: nonselective inhibitor or artifact in SF-1 mutant DAX1 counter-screen. shares compounds with DAX1 inh-1. HEK293 StAR-luciferase, SF-1 AF2 mutant, luminescence. inhibition, % at 6.8 µM. 78% of 2,400 active. AID 652136;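 active = inhibition above the mean of all tested compounds plus 3 SD, cut at about 3% in these data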
LXRb hcDAF ctr: counter-screen for hcDAF-12 agonists: agonists of human LXR-beta | 3,400 tested, under 10 active | activation, % at 6.8 µM | shares compounds with hcDAF12 agonist | AID 743027 | HEK293 Gal4-LXR tk-luc reporter, luminescence, 24 h; normalized: DMSO 0%, positive control 100%;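 active = mean percent activation of the reporter above a cutoff set as the average over tested compounds plus their standard deviation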
Target sequence (P55055 whole entry, looked up, the tested form may be a part): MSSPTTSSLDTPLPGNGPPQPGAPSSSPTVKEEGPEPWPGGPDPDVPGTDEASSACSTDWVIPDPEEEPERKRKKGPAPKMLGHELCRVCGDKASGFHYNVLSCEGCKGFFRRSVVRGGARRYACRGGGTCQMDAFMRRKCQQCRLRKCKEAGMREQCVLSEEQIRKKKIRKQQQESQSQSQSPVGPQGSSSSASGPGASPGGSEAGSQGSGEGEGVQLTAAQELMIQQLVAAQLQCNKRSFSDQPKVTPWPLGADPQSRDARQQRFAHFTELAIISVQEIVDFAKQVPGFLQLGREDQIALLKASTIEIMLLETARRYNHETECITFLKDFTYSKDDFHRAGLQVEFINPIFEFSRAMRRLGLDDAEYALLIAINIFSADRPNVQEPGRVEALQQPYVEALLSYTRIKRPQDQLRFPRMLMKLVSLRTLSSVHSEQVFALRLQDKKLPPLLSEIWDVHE
hcDAF12 ag: hcDAF-12 agonism, confirmation assay | HEK293 hcDAF-12 lit1-tk-luc reporter, luminescence; % of Δ7-dafachronic acid response | 61% of 3,400 active | activation, % at 6.8 µM | shares compounds with hcDAF12 agonist | AID 743032;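 active = mean activation across triplicate tests above the threshold derived from the earlier primary screen, cut at about 5.5% in these data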
hgDAF12 conf: confirmation of H. glycines DAF-12 agonists | shares compounds with hgDAF-12 ag | HEK293 GAL4-hgDAF12 luciferase reporter, agonist mode; percent of butyrate response | activation, % at 6.8 µM | 80% of 3,300 active | AID 743050;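 active = mean activation over triplicate wells above the hit cutoff derived from the earlier primary screen, cut at about 11% in these data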
LXRb DAF12 ctr: counter-screen for DAF-12 agonists: agonists of human LXR-beta; shares compounds with hgDAF-12 ag; HEK293 Gal4-LXR luciferase reporter, 24 h; activation, % at 6.8 µM; 3,300 tested, under 10 active; AID 743051;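 active = mean activation of the triplicate above a set limit carried over from the primary screen, none filed active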
Each line names hits and unclear results; the compound was inactive in the other large screens (follow-up assays come after a bar, where shown). The list is not random: actives were taken first. Their share in the collection is about 4.8%.

C=CCn1c(C)cc(C(=O)Cn2nc(C(=O)O)c3ccccc3c2=O)c1C	DAX1 inh-1 5.0, ssDAF12 agonist 0.9, hgDAF-12 ag 15 | DAX1 conf 10 | SF1 mutant ctr 4.0 | hgDAF12 conf 13 | LXRb DAF12 ctr inactive
Cc1ccc(NC(=O)COc2ccccc2C=O)cc1Cl	hcDAF12 agonist 5.8, DAX1 inh-1 4.5, hgDAF-12 ag 20 | DAX1 conf 9.6 | SF1 mutant ctr 5.4 | hgDAF12 conf 15 | LXRb DAF12 ctr inactive
O=C(c1ccc(Cl)cc1)c1cnc(-c2ccc(Cl)cc2)s1	none
O=C(Nc1cccc(Br)c1)c1cc2ccccc2o1	hcDAF12 agonist 9.1, DAX1 inh-1 5.1, DAX1 inh-2 4.3, hgDAF-12 ag 26 | DAX1 conf 12 | SF1 mutant ctr 7.0 | LXRb hcDAF ctr inactive | hcDAF12 ag 5.9 | hgDAF12 conf 21 | LXRb DAF12 ctr inactive
CC(=O)Nc1ccc(C(=O)COC(=O)C2CC2C)c(F)c1 (stereo not given)	DAX1 inh-1 11, ssDAF12 agonist 1.0, hgDAF-12 ag 18 | DAX1 conf 10 | SF1 mutant ctr 4.6 | hgDAF12 conf inactive | LXRb DAF12 ctr inactive
CC(=O)c1cc(C(=O)Nc2ccc3ccccc3c2)c(C)o1	none
COc1ccc(C2=Nc3ccccc3N(C(=O)c3ccc4ncccc4c3)C2C(=O)NC(C)(C)C)cc1 (stereo not given)	hcDAF12 agonist 11, DAX1 inh-1 5.5, ssDAF12 agonist 1.3, hgDAF-12 ag 23 (no result: DAX1 inh-2) | DAX1 conf 11 | SF1 mutant ctr 5.8 | LXRb hcDAF ctr inactive | hcDAF12 ag 12 | hgDAF12 conf 15 | LXRb DAF12 ctr inactive
CC(=O)N(CCCc1ccc(C(C)(C)C)cc1)CCCN(C)C	none
CCOc1ccc(Cn2nnc(C(=O)NCCc3ccc(Cl)cc3)c2N)cc1	none
Cc1nc2nc(-c3ccccc3)cn2nc1C	hcDAF12 agonist 6.2, DAX1 inh-1 4.8, hgDAF-12 ag 14 | DAX1 conf 11 | SF1 mutant ctr 5.1 | hgDAF12 conf 12 | LXRb DAF12 ctr inactive
C=CCN1CC(COc2ccc(OC)cc2)OCCS1(=O)=O (stereo not given)	none (no result: DAX1 inh-2)
O=C(N/N=C/c1cc(Br)ccc1O)c1cccc(N2CCCC2=O)c1	none
Nc1nc2c(Cl)cc(Cl)cc2s1	none
O=C(NCCc1ccccc1)O[C@H]1CC[C@@]23CCCN2C(=O)CCC[C@H]3C1	none (no result: DAX1 inh-1, DAX1 inh-2)
Cc1ccc(NC(=S)c2ccc(N(C)C)cc2)cc1	DAX1 inh-1 5.6, hgDAF-12 ag 14 | DAX1 conf 13 | SF1 mutant ctr 7.8 | hgDAF12 conf 17 | LXRb DAF12 ctr inactive
O=C(Nc1nc2c(s1)CCCC2)c1ccc2ncsc2c1	hcDAF12 agonist 6.2, DAX1 inh-1 8.0, ssDAF12 agonist 1.0, hgDAF-12 ag 16 | DAX1 conf 10 | SF1 mutant ctr 3.2 | hgDAF12 conf 12 | LXRb DAF12 ctr inactive
COc1ccc(-c2cc(=O)c3ccc(O)cc3o2)cc1	DAX1 inh-1 7.8, hgDAF-12 ag 16.5 | DAX1 conf 10.2 | SF1 mutant ctr 5.7 | hgDAF12 conf 14.0 | LXRb DAF12 ctr inactive
CCN1CCCCC(NC(C)=O)C1=O (stereo not given)	none (no result: DAX1 inh-2)
COc1ccccc1Cc1c(-c2ccc(OC)c(OC)c2)nc2c3ccccc3ccn12	none (no result: DAX1 inh-2)
NC(=O)C1CC(=O)N(c2ccc(OCc3ccc(Cl)c(Cl)c3)cc2)C1 (stereo not given)	hcDAF12 agonist 5.8, DAX1 inh-1 10, DAX1 inh-2 4.5, hgDAF-12 ag 25 | DAX1 conf 15 | SF1 mutant ctr 9.3 | hgDAF12 conf 16 | LXRb DAF12 ctr inactive
Nc1c2c(nc3sc4c(c13)CCCCC4)CCCCC2	hcDAF12 agonist 5.8, DAX1 inh-1 5.0, hgDAF-12 ag 16 | DAX1 conf 8.7 | SF1 mutant ctr 3.5 | hgDAF12 conf 16 | LXRb DAF12 ctr inactive
CC(=O)C1(C(=O)NC2CCCC2)CC(c2ccccc2C(F)(F)F)=NO1 (stereo not given)	none (no result: DAX1 inh-2)
O=C(c1ccc2c3n(nc2c1)-c1ccccc1CO3)N1CCOCC1	none (no result: hcDAF12 agonist, DAX1 inh-1, ssDAF12 agonist, hgDAF-12 ag, Rev-erbA mod)
O=C(N/N=C/C(Cl)=C/c1ccccc1)c1ccccc1F	none
O=C(CSc1ccccc1)Nc1ccc2c(c1)OCCO2	DAX1 inh-1 11.4, ssDAF12 agonist 1.0, hgDAF-12 ag 15.4 | DAX1 conf 13.9 | SF1 mutant ctr 7.5 | hgDAF12 conf 14.9 | LXRb DAF12 ctr inactive
Cc1ccc(Cc2c(-c3ccc(Br)cc3)nc3cc(C)ccn23)cc1	DAX1 inh-1 7.5, hgDAF-12 ag 14 | DAX1 conf 3.7 | SF1 mutant ctr inactive | hgDAF12 conf inactive | LXRb DAF12 ctr inactive
Cn1cccc1C(=O)Nc1ccc(N2CCOCC2)cc1	DAX1 inh-1 8.2, hgDAF-12 ag 18 | DAX1 conf 8.3 | SF1 mutant ctr 4.4 | hgDAF12 conf 16 | LXRb DAF12 ctr inactive
CCC(=O)NC(=S)Nc1ccc(-c2nc3ccccc3s2)cc1	none
Cc1occc1C(=O)NNC(=O)Nc1ccc(F)cc1F	none
